# Sampled rows, rich in hits. Any-hit rate of the full collection: about 3%.
# mTORC1 inh – reduces mTORC1 signaling in Tsc2 and p53 null MEF cells; Potency, µM (series often up to 38.3 µM), actives largely listed as inhibitors; Tsc2-/- p53-/- MEF, phospho-rpS6 immunofluorescence/PI, 24 h; actives 0.78% (n = 44,000); AID 493208; further: nearly all actives have a fitted effect of over 50% in size
#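 Immunofluorescence of rpS6 phosphorylation in Tsc2-/-, p53-/- MEFs after 24 h compound exposure, normalized to propidium iodide signal. Activity is expressed as % positive cells, thresholded with 7.5 nM rapamycin.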
# S16 F2sN tox – cytotoxicity in S16 Pmp22-F2sN Schwann cells; Potency, µM (titrated, usually from 57.5 µM), hits mostly cytotoxic; actives 0.48% (n = 43,000); S16 Pmp22-F2sN Schwann cells viability, CellTiter-Glo, 24 h; AID 1508642; further: nearly all actives have a fitted effect of over 65% in size
#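 CellTiter-Glo counter-screen, qHTS, 1536-well. Cells: S16(c9) Pmp22-F2sN, 500-1,000/well in DMEM + 10% FBS. Cpd 23 nL pin transfer, 24 h, 37C/5% CO2. Read: luminescence, CCD imager.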
# OvCa metastasis – inhibitors of ovarian cancer cell adhesion and invasion in omental model; SKOV3ip1-GFP adhesion/invasion on 3D omental model, fluorescence; Potency, µM (titrated, usually from 45.8 µM), usual class: inhibitors; actives 0.1% (n = 46,000); further: nearly all actives have a fitted effect of over 65% in size
#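 A 3D layer of primary human omental fibroblasts, mesothelial cells, fibronectin and collagen I, grown 48 hr, received SKOV3ip1-GFP cells in serum-free medium plus compounds at 0.36-46 umol/L. After 2 hr RT and 16 hr 37 C, fixed adherent GFP cells were counted; normalized to DMSO and tomatine.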
# p53null 32C kill – kills p53 null cells at the permissive temperature. H1299-neo p53 null cells, ATP luminescence, 24 h, 32C. Potency, µM (highest dose often 46.1 µM), hits mostly cytotoxic. actives 0.62% (n = 55,000); further: nearly all actives have a fitted effect of over 55% in size
#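 H1299-neo, 600 cells/well; overnight 37C; cpd up to 46 uM, 24 h at 32C; ATPlite luminescence after 20 min RT; normalized to DMSO (0%) and tamoxifen 100 uM (100% kill); Hill-fit AC50.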
# PMP22 txn – modulates PMP22 transcription in S16 Schwann cells | S16 Pmp22-F2sN Schwann cells (luciferase reporters placed in the Pmp22 gene), FLuc/NLuc coincidence luminescence, 24 h | Potency, µM (doses to about 57.5 µM), hits mostly inhibitors | actives 2% (n = 43,000) | AID 1508649; active means clear falling dose curves in both reporters; inconclusive means both reporters move, but less clearly or upward; inactive means either reporter flat; the % is the NLuc reporter signal
#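 Rat S16 Pmp22-F2sN cells, 500-1,000/well in phenol red-free DMEM + 10% FBS, compound-treated 24 h (37C, 5% CO2). Luminescence: FLuc read, Stop&Glo added, NLuc read.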
# p53null 39C tox – selectivity test: cytotoxicity in p53 null cells, nonpermissive temperature; actives 0.97% (n = 55,000); AID 904; H1299 p53-null (neo) cells, 39C, ATPlite viability, 24 h; Potency, µM (series often up to 46.1 µM), actives largely listed as cytotoxic; further: nearly all actives have a fitted effect of over 50% in size
#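 Concentration-response (up to 46 uM) was run for 24 h at the nonpermissive 39C on H1299-p53A138V or H1299-neo cells. ATP content was measured with ATPlite luminescence. AC50 values were Hill-modeled after normalizing between DMSO and 100 uM tamoxifen killing.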
# A number is an active result; – = inactive; ? = inconclusive; · = not tested or not shown; [ ] = remark or other dose. Unless noted, the call rests on the fitted dose curve; in most records, active means well fitted curve in the direction sought with a large enough effect; inconclusive means small, poorly fitted or top-dose-only effect, or another doubt; inactive means no such curve, though single readings can be large; an effect the other way counts as inactive or inconclusive.
SMILES,mTORC1 inh,S16 F2sN tox,OvCa metastasis,p53null 32C kill,PMP22 txn,p53null 39C tox
O=C(Nc1cccc(-c2nc3ncccc3o2)c1)c1ccc(-c2cccc(Cl)c2Cl)o1,?,·,?,12.6µM,·,10µM
CCOC(=O)c1ccc(N2C(=O)c3n[nH]c(C)c3C2c2cccc(Br)c2)cc1 (stereo unspecified),16.5µM,?,–,–,?,?
COc1ccc(-c2nc3ccccc3n2Cc2ccc(C(C)C)cc2)cc1,–,?,–,–,–,?
COc1cc(NC(=O)CCS(=O)(=O)c2nc(-c3cccs3)cc(C(F)(F)F)n2)cc(OC)c1OC,?,?,?,–,?,–
COc1ccc(S(=O)(=O)NCC(c2ccco2)S(=O)(=O)c2cccs2)cc1OC (stereo unspecified),–,20µM,–,–,?,–
COc1ccccc1Nc1nn2c(=O)c3ccc(C(=O)NC(C)c4ccccc4)cc3nc2s1 (stereo unspecified),–,–,–,–,–,–
CCCN(CCC)CCCNC(=O)c1cc2c(-c3ccc(Cl)cc3)nn(C)c2s1,13.1µM,?,?,–,?,15.8µM
COc1ccccc1Nc1nn2c(=O)c3ccc(C(=O)NCCc4ccccc4)cc3nc2s1,?,8.9µM,?,?,5.6µM,6.3µM
Cc1ccc(C)c(NC(=O)CSc2nnc3[nH]c(=O)cc(-c4ccccc4)n23)c1,–,–,–,1.6µM,?,?
COc1ccc(CCNC(=O)CCCn2nc(C)c3sc4ccccc4c3c2=O)cc1OC,18µM,–,–,?,–,?
CCCCc1ccc(NC(=O)c2cc3c(=O)n4ccccc4nc3s2)cc1,–,–,–,–,–,–
CCOC(=O)c1ccccc1NC(=O)c1ccc2c(Cl)c3c(nc2c1)CCC3,–,–,–,?,–,?
COc1cc(-c2noc(-c3ccc(NCc4cccnc4)c([N+](=O)[O-])c3)n2)cc(OC)c1OC,–,–,–,–,7.08µM,–
Cc1ccc2nc(/C(C#N)=C/c3cccc(Br)c3)[nH]c2c1,18.5µM,?,–,–,?,–
CC1=Nc2cc(C(=O)NC3CCCC3)ccc2Sc2ccc(Cl)cc21,–,?,–,–,5.32µM,–
O=c1cc(N2CCOCC2)oc2c(-c3cccc4c3sc3ccccc34)cccc12,·,·,–,·,·,·
COc1ccc(NC(=O)c2ccc3c(=O)n4nc(Nc5ccccc5C)sc4nc3c2)cc1,–,–,–,–,?,–
CCCN1C(=O)C(O)(CC(=O)c2ccc(C(C)C)cc2)c2ccccc21 (stereo unspecified),13µM,?,–,–,–,–
O=C(NOCC(O)CO)c1cc(Br)c(F)c(F)c1Nc1ccc(I)cc1F (stereo unspecified),·,·,–,·,·,·
COc1cc(C(=O)NCC(c2ccco2)S(=O)(=O)c2cccs2)cc(OC)c1OC (stereo unspecified),–,?,–,–,–,–
COc1ccc(C(=O)Nc2cc(-c3nc4ccccc4s3)ccc2OC)cc1,16.5µM,?,?,–,?,–
CCOc1cc(C2c3c(-c4ccccc4O)n[nH]c3C(=O)N2CCc2ccccc2)ccc1O (stereo unspecified),–,–,–,–,?,–
C#C[C@]1(O)CC[C@@H]2[C@@H]3CCc4cc(O)ccc4[C@H]3CC[C@@]21C,·,·,–,·,·,·
COc1cc(C(=O)NCC(c2cccnc2)N2CCN(c3ccc(F)cc3)CC2)cc(OC)c1OC (stereo unspecified),–,–,–,–,–,16µM
CCCNC(=O)CSc1c2c(nc3ccc(Cl)cc13)CCCC2,?,–,–,–,?,–
SMILES,mTORC1 inh,S16 F2sN tox,OvCa metastasis,p53null 32C kill,PMP22 txn,p53null 39C tox
Cc1ccc(NC(=O)CSc2nnc3[nH]c(=O)cc(-c4ccccc4)n23)cc1Cl,–,–,–,4µM,?,?
Cc1ccc(C)c(S(=O)(=O)NCC(c2ccco2)S(=O)(=O)c2ccc(F)cc2)c1 (stereo unspecified),7.4µM,–,–,–,–,?
C[C@@H](N)c1ccc(C(=O)Nc2ccnc3[nH]ccc23)cc1,·,·,–,·,·,·
Cc1ccc(-c2nnc(NC(=O)c3ccc4c(c3)OCCO4)o2)c(C)c1,–,–,–,–,?,25µM
CC(C)(C)c1ccc(C(=O)Nc2nnc3n2CCS3)cc1,?,–,–,10µM,?,?
Cc1cc2c(F)c(Oc3ncnn4cc(OC[C@@H](C)O)c(C)c34)ccc2[nH]1,·,·,–,·,·,·
Cc1ccc(CNC(=O)CSc2nc3ccsc3c(=O)n2-c2ccc(Br)cc2)cc1,–,–,–,–,?,–
Cc1ccc(-n2ncc3c(N4CCCCC4)ncnc32)cc1,–,–,–,1.58µM,–,6.31µM
CCn1c(-c2nonc2N)nc2cnc(Oc3cccc(NC(=O)c4ccc(OCCN5CCOCC5)cc4)c3)cc21,·,·,–,·,·,·
CC(=O)Nc1ccc(S(=O)(=O)Nc2cccc(-c3ccc(N4CCC(C)CC4)nn3)c2)cc1,–,·,–,3.98µM,·,3.16µM
CCCN1C(=O)C(O)(CC(=O)c2ccc(CC)cc2)c2ccccc21 (stereo unspecified),15µM,–,–,–,–,–
Oc1ccc(NCc2ccc(OCc3ccccc3)cc2)cc1,15µM,10µM,?,?,4.6µM,?
Cc1cccc(C)c1NC(=O)CSc1nc(-c2cccs2)cc(C(F)(F)F)n1,?,–,–,–,–,–
O=C1CC(c2nc3ccccc3n2CCCCOc2ccccc2)CN1c1ccccc1Cl (stereo unspecified),–,–,–,?,?,13µM
Cc1ccc2nc(-c3ccc(NC(=O)c4ccccc4S(C)(=O)=O)cc3)sc2c1,–,–,–,–,?,–
COc1ccc(Nc2ncc(C(=O)N3CCN(c4ccc(OC)cc4)CC3)c3ccccc23)cc1,–,–,–,–,?,–
CCOc1ccc(S(=O)(=O)N(C(=O)c2ccncc2)c2ccc3oc(C)c(C(=O)OC)c3c2)cc1,5.21µM,?,–,–,?,?
CN(Cc1ccccc1)C(=O)c1cccc(NC(=O)c2nsc3ccccc23)c1,–,–,–,?,?,14µM
Fc1ccc(-n2ncc3c(N4CCCCCC4)ncnc32)cc1,–,–,–,?,–,14µM
CC(C)(N)C(=O)N[C@H](COCc1ccccc1)C(=O)N1CCC2(CC1)CN(S(C)(=O)=O)c1ccccc12,·,·,–,·,·,·
COc1ccc(CCNC(=O)c2ccc(Cn3c(=O)c4ccccc4n(Cc4cccc(F)c4)c3=O)cc2)cc1OC,–,–,–,–,?,?
CC(O)=C(C#N)C(=O)Nc1ccc(C(F)(F)F)cc1,·,·,–,·,·,·
CCOc1ccccc1N1CC(c2nc3ccccc3n2CCOc2ccc(C(C)(C)C)cc2)CC1=O (stereo unspecified),?,–,–,?,–,20µM
Cc1ccc2occ(CC(=O)Nc3ccc(Cl)c(C(F)(F)F)c3)c2c1,12µM,?,–,–,?,16µM
Cc1ccc(Nc2c(-c3c[nH]c4ccccc34)nc3ccccn23)cc1,?,–,–,–,?,14.1µM

# Bioassay records: PubChem, National Center for Advancing Translational Sciences (NCATS)
